In PubChem BioAssay (EPA / NIEHS) one finds outcome and AC50 data, which are given here for 39 compounds.

Some compounds were tested as several samples or in several runs, with calls that do not always agree. Calls of active or inactive are those of the source. Rule for the calls: active = hit-call score of the fitted dose curve at least 0.9, where 1 is the maximum; inactive = score below 0.9.

Sequence of Nuclear respiratory factor 1 (Homo sapiens) (Q16656 whole entry, looked up): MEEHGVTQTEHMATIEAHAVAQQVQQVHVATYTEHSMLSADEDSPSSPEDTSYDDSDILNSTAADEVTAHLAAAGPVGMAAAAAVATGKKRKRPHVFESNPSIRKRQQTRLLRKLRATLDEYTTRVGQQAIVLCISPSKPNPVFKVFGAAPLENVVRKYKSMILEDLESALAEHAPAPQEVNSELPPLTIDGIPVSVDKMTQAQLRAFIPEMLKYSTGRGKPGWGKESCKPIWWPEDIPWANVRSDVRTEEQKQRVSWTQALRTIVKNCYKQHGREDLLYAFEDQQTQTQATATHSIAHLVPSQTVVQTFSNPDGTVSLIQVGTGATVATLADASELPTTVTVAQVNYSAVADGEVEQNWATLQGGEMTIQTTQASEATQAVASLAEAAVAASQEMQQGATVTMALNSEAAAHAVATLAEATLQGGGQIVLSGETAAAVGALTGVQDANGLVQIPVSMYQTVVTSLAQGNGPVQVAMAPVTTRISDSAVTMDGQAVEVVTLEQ

The experiment has as its target Nuclear respiratory factor 1 (Homo sapiens) (UniProt Q16656). The experiment can be described thus: ATG_NRF1_CIS: Attagene CIS-FACTORIAL HepG2 Assay for human Nuclear Respiratory Factor 1 (NRF1) Orphan Gene (AID 2282987). The conditions noted are these: HepG2 NRF1 cis-element reporter, Attagene multiplex; actives raise or lower the signal. The method, then:
ATG_CIS is a cell-based, multiplexed-readout assay that uses HepG2, a human liver cell line, with measurements taken at 24 hours after chemical dosing in a 24-well plate.ATG_NRF1_CIS is one of 52 assay component(s) measured or calculated from the ATG_CIS assay. It is designed to make measurements of mRNA induction, a form of inducible reporter, as detected with fluorescence intensity signals by Reverse transcription polymerase chain reaction (RT-PCR) and Capillary electrophoresis technology.Data from the assay component ATG_NRF1_CIS was analyzed into 1 assay endpoint. This assay endpoint, ATG_NRF1_CIS, was analyzed with bidirectional fitting relative to DMSO as the negative control and baseline of activity. Using a type of inducible reporter, measures of mRNA for gain or loss-of-signal activity can be used to understand the reporter gene at the transcription factor-level as they relate to the gene NRF1. Furthermore, this assay endpoint can be referred to as a primary readout, because this assay has produced multiple assay endpoints where this one serves a reporter gene function. To generalize the intended target to other relatable targets, this assay endpoint is annotated to the dna binding intended target family, where the subfamily is nuclear respiratory factors.
Human liver HepG2 cells are transiently transfected with multiple reporter transcription units (MRTUs) in 6-well plates using FuGene 6 reagent (Roche; 3 ml FuGene/1 mg DNA). The MRTU constructs are regulated by a cis-regulating element (promoter). […] A major difference between the CIS and TRANS system is that in CIS activities of endogenous TFs are measured, whereas the TRANS assay evaluates changes in activities of exogenous, chimeric NR-Gal4 proteins. […] At the end of 24 hour incubation, total RNA was isolated using TriZol reagent (Invitrogen). The isolated RNA is then reverse-transcribed using oligo(dT) primer and Mo-MLV reverse transcriptase (Invitrogen) with DNAse I (Ambion) treatment for 30 min. The one-tenth of the produced cDNA was amplified by PCR using Taq DNA polymerase (Invitrogen) and two reporter sequence-specific primers. The PCR products were fluorescently labeled by primer extension with 6-arboxyfluorescein (6-FAM) 5'-labeled reporter sequence-specific primer (2 min at 95 C, 20 s at 68 C and 10 min at 72 C) and these products were digested with 5U of HpaI (New England Biolabs) for 2h at 37 C. The fragments were purified using Qiaquick PCR columns (Qiagen), analyzed on an ABI 3130xL genetic analyzer (Applied Biosystems) with peak positions identified by using a set of X-rhodamine (ROX)-labeled MapMarker1000 molecular weight standards (BioVentures). The raw capillary electrophoresis data was processed using Attagraph software (Attagene).
For the compound `C#C[C@]1(O)CC[C@H]2[C@@H]3CCc4cc(OC)ccc4[C@H]3CC[C@@]21C`, the compound was called inactive.

As to `OCCCC(F)(F)C(F)(F)C(F)(F)C(F)(F)C(F)(F)C(F)(F)C(F)(F)F`, the AC50 was 126 µM (active) and the compound was called inactive.

`O=C(C=Cc1ccccc1)OCC=Cc1ccccc1`: the outcome was inactive.

Take `CCN(CC)c1ccc2c(C)cc(=O)oc2c1`: the outcome was inactive.

In the case of `O=C(O)C(F)(F)C(F)(F)C(F)(F)C(F)(F)C(F)(F)C(F)(F)C(F)(F)C(F)(F)C(F)(F)C(F)(F)C(F)(F)C(F)(F)F`, the compound was classed as inactive.

For the compound `O=S(=O)(OCCOC(F)(F)F)C(F)(F)F`, the compound was called inactive.

As to `CS(C)(=O)=O`, the outcome was inactive.

Regarding `O=C(O)C(F)(F)C(F)(F)C(F)(F)C(F)(F)C(F)(F)C(F)(F)C(F)(F)C(F)(F)C(F)(F)C(F)F`, the result was inactive.

Regarding `Nc1ccc(Oc2cccc(Oc3ccc(N)cc3)c2)cc1`, the AC50 was 76.4 µM (active).

Consider `FC(F)(F)C(F)(F)CNCC(F)(F)C(F)(F)F`, for which the call was inactive.

As to `CC(Cc1ccc(O)c(O)c1)C(C)Cc1ccc(O)c(O)c1` (stereo not given), the compound was classed as inactive.

As to `O=S(=O)(O)c1ccc2ccccc2c1`, the compound was classed as inactive.

Consider `CCCCCCOC(=O)c1ccccc1`, for which the outcome was inactive.

For `C=CC(F)(F)C(F)(F)C(F)(F)C(F)(F)C(F)(F)C(F)(F)C(F)(F)C(F)(F)F`, the result was inactive.

Regarding `C=CC(=O)OCC(F)(F)C(F)(F)C(F)(F)C(F)(F)COC(=O)C=C`, the compound was classed as inactive.

Consider `FC1CC(F)(F)C(F)(F)C1(F)F` (stereo not given), for which the outcome was inactive.

For `OCCCC(F)(F)C(F)(F)C(F)(F)F`, the outcome was inactive.

Turning to `Oc1ccc(Nc2ccccc2)cc1`, the outcome was inactive.

Take `O=P(O)(O)OCCC(F)(F)C(F)(F)C(F)(F)C(F)(F)C(F)(F)C(F)(F)F`: the call was inactive.

On to `N=C(N)C(F)(F)C(F)(F)C(F)(F)C(F)(F)C(F)(F)C(F)(F)C(F)(F)F`, for which the compound was classed as inactive.

Consider `NC(=O)C(F)(F)C(F)(F)C(F)(F)C(F)(F)F`, for which the compound was classed as inactive.

Take `COC(=O)C1CCC(C(=O)OC)CC1` (stereo not given): the outcome was inactive.

`CC(C)(C)C(=O)CC(=O)C(F)(F)C(F)(F)C(F)(F)F`: the result was inactive.

Turning to `CCCCCCC(C)OC(=O)CCCCC(=O)OC(C)CCCCCC` (stereo not given), the outcome was inactive.

Take `C=C(C)C(=O)OCCC(F)(F)C(F)(F)C(F)(F)C(F)(F)C(F)(C(F)(F)F)C(F)(F)F`: the call was inactive.

In the case of `FC(F)(F)C(F)(F)C(F)(F)C(F)(F)C(F)(F)C(F)(F)CC1CO1` (stereo not given), the compound was called inactive.

For `O=C(O)C(F)(F)C(F)(F)OC(F)(F)F`, the compound was classed as inactive.

As for `C(=C(c1ccccc1)c1ccccc1)c1ccccc1`, the outcome was inactive.

With `CC(=O)Nc1ccc(N=Nc2cc(C)ccc2O)cc1`, the AC50 is 27.1 µM (active).

In the case of `CC(C)=CCCC(C)CCOC(=O)C(C)C` (stereo not given), the outcome was inactive.

Regarding `CCCCC(CC)COP(=O)(O)OCC(CC)CCCC` (stereo not given), the outcome was inactive.

On to `C1COCCN1`, for which the compound was called inactive.

Take `C=C(C)C(=O)OCC(F)(F)C(F)(F)C(F)(F)C(F)(F)C(F)(F)C(F)(F)C(F)(F)F`: the compound was classed as inactive.

Take `O=C(O)C(F)(F)C(F)(F)F`: the compound was called inactive.

On to `O=C(O)C(F)(F)C(F)(F)C(F)(F)C(F)(F)C(F)(F)C(F)(F)C(F)(F)C(F)(F)Cl`, for which the compound was called inactive.

Turning to `CN(C)Cc1ccccc1O`, the outcome was inactive.

For `FC(F)(F)C(F)(F)C(F)(F)N(C(F)(F)C(F)(F)C(F)(F)F)C(F)(F)C(F)(F)C(F)(F)F`, the call was inactive.

Take `FC(F)(F)C(F)(F)C(F)(F)C(F)(F)C(F)(F)C(F)(F)CCS`: the compound was classed as inactive.

On to `CCCCNc1ccccc1`, for which the result was inactive.
